From PubChem BioAssay (NCI)
About 83,000 compounds went through this panel and 20% of them were active in at least one assay; those are over-represented in the sample as a whole.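 A percent growth of 40 corresponds to 60% growth inhibition; 0 means no net growth; -100 means all cells died. Active threshold: below 10.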 Calls of active or inactive are those of the source.

Columns and labels:
Experiment in all cases: NCI-60 one-dose screen, 48 h (100 = growth as untreated, 0 = no growth, -100 = all killed)
Settings in all cases: 10 µM
NCI-H23 lung = tested on: NCI-H23 lung
NCI-H226 lung = tested on: NCI-H226 lung
NCI-H322M lung = tested on: NCI-H322M lung
HOP-62 NSCLC = tested on: HOP-62 NSCLC
NCI-H460 lung = tested on: NCI-H460 lung
HOP-92 NSCLC = tested on: HOP-92 NSCLC
NCI-H522 lung = tested on: NCI-H522 lung
A549/ATCC NSCLC = tested on: A549/ATCC NSCLC
786-0 renal = tested on: 786-0 renal
COLO 205 colon = tested on: COLO 205 colon

Measured: growth

COc1ccc(-c2nc(-c3ccccc3)c(-c3ccccc3)[nH]2)cc1OC1CCCC1
inactive: NCI-H23 lung 73.1% | NCI-H226 lung 88.9% | NCI-H322M lung 66% | HOP-62 NSCLC 113% | NCI-H460 lung 61.4% | HOP-92 NSCLC 12.6% | NCI-H522 lung 36.1% | A549/ATCC NSCLC 61.8% | 786-0 renal 78.6% | COLO 205 colon 86.3%

COc1cc(-c2n/c(=C\c3c(O)[nH]c4ccccc34)cc3c2=Nc2ccccc2-3)cc(OC)c1OC
inactive: NCI-H23 lung 22.9% | NCI-H226 lung 22% | NCI-H322M lung 47.3% | HOP-62 NSCLC 41.4% | HOP-92 NSCLC 22.9% | 786-0 renal 16.7%
active: NCI-H460 lung 3.31% | NCI-H522 lung -7.72% | A549/ATCC NSCLC 9.21% | COLO 205 colon -49.2%

CCCC(C)c1ccc(OCCCCCCN2CCNCC2)cc1 (stereo not given)
inactive: NCI-H23 lung 61.6% | NCI-H226 lung 89.3% | NCI-H322M lung 58.3% | HOP-62 NSCLC 66.6% | HOP-92 NSCLC 25.1% | A549/ATCC NSCLC 39.7%
active: NCI-H460 lung 6.72% | NCI-H522 lung 3.3% | 786-0 renal -21.1% | COLO 205 colon -68.3%

O=C(Cn1ccc(=O)[nH]c1=O)c1ccc([N+](=O)[O-])o1
inactive: NCI-H23 lung 108% | NCI-H226 lung 103% | NCI-H322M lung 120% | HOP-62 NSCLC 118% | NCI-H460 lung 100% | HOP-92 NSCLC 136% | A549/ATCC NSCLC 109% | 786-0 renal 108% | COLO 205 colon 71.5%
active: NCI-H522 lung -91.7%

COc1c(C)c(C)c(OC)c2c1[nH]c(=O)c1c3cccnc3cn21
inactive: NCI-H23 lung 103% | NCI-H226 lung 99% | NCI-H322M lung 153% | HOP-62 NSCLC 92.6% | NCI-H460 lung 104% | HOP-92 NSCLC 102% | NCI-H522 lung 98.4% | A549/ATCC NSCLC 114% | 786-0 renal 114% | COLO 205 colon 118%

O=S(=O)(NCl)c1ccccc1
inactive: NCI-H23 lung 104% | NCI-H226 lung 110% | NCI-H322M lung 88.1% | HOP-62 NSCLC 110% | NCI-H460 lung 105% | HOP-92 NSCLC 108% | NCI-H522 lung 99.6% | A549/ATCC NSCLC 94.7% | 786-0 renal 95.9% | COLO 205 colon 113%

OC(CNC1CCCC1)Cn1c2ccccc2c2ccccc21 (stereo not given)
active: NCI-H460 lung 8.53% | 786-0 renal 9.8% | COLO 205 colon -66.2%
inactive: NCI-H23 lung 31% | NCI-H226 lung 99.5% | NCI-H322M lung 51% | HOP-62 NSCLC 50.1% | HOP-92 NSCLC 26.2% | NCI-H522 lung 27.7% | A549/ATCC NSCLC 11.1%

O=S(=O)(NC1c2ccccc2Oc2ccccc21)c1ccccc1
inactive: NCI-H23 lung 98% | NCI-H226 lung 95.3% | NCI-H322M lung 91.6% | HOP-62 NSCLC 90.1% | NCI-H460 lung 107% | HOP-92 NSCLC 63.8% | NCI-H522 lung 31.3% | A549/ATCC NSCLC 98.4% | 786-0 renal 82.1% | COLO 205 colon 95.6%

CS(=O)(=O)Nc1ccc(OCc2nnc(-c3ccc(Cl)cc3)o2)c(F)c1
inactive: NCI-H23 lung 93.6% | NCI-H226 lung 86.2% | NCI-H322M lung 109% | HOP-62 NSCLC 87.2% | NCI-H460 lung 98.9% | HOP-92 NSCLC 88.3% | NCI-H522 lung 94.8% | A549/ATCC NSCLC 90.2% | 786-0 renal 89.4% | COLO 205 colon 110%

S=c1c2ncccc2c(-c2ccccn2)nn1Cc1ccccn1
inactive: NCI-H23 lung 90.6% | NCI-H226 lung 104% | NCI-H322M lung 102% | HOP-62 NSCLC 85.3% | NCI-H460 lung 108% | HOP-92 NSCLC 94.7% | NCI-H522 lung 88.5% | A549/ATCC NSCLC 81% | 786-0 renal 96.9% | COLO 205 colon 92.8%

COc1ccc(NC(=O)c2sc3nc4c(cc3c2N)C(O)CCC4)cc1 (stereo not given)
inactive: NCI-H23 lung 98.5% | NCI-H226 lung 101% | NCI-H322M lung 30.6% | HOP-62 NSCLC 117% | NCI-H460 lung 48.3% | HOP-92 NSCLC 85.2% | NCI-H522 lung 99.8% | A549/ATCC NSCLC 70% | 786-0 renal 94.8% | COLO 205 colon 110%

Oc1[nH]c2ccccc2c1/C=c1/cc2c(c(-c3ccc(C(F)(F)F)cc3)n1)=Nc1ccccc1-2
inactive: NCI-H23 lung 71.1% | NCI-H226 lung 54.1% | NCI-H322M lung 93.8% | HOP-62 NSCLC 85% | NCI-H460 lung 22% | HOP-92 NSCLC 20.7% | NCI-H522 lung 33.5% | A549/ATCC NSCLC 56.8% | 786-0 renal 66% | COLO 205 colon 33.9%

CCCCCCCCCCCCCCCCCBr
inactive: NCI-H23 lung 106% | NCI-H226 lung 94.9% | NCI-H322M lung 94.6% | HOP-62 NSCLC 104% | NCI-H460 lung 106% | HOP-92 NSCLC 98.8% | NCI-H522 lung 98.4% | A549/ATCC NSCLC 108% | 786-0 renal 104% | COLO 205 colon 106%

CC(C)C[C@H](NC(=O)Cn1ccc(Nc2ccccc2)cc1=O)B(O)O
inactive: NCI-H23 lung 44.1% | NCI-H322M lung 91.5% | HOP-62 NSCLC 49.5% | NCI-H460 lung 77.3% | A549/ATCC NSCLC 71.4% | 786-0 renal 33.1% | COLO 205 colon 40.8%
active: NCI-H226 lung -71.1% | HOP-92 NSCLC 1.31% | NCI-H522 lung -24%

COc1cc(-c2nc(-c3nnc(-c4cccnc4)o3)c3ccccn23)cc(OC)c1OC
inactive: NCI-H23 lung 101% | NCI-H226 lung 86% | NCI-H322M lung 101% | HOP-62 NSCLC 102% | NCI-H460 lung 109% | HOP-92 NSCLC 100% | NCI-H522 lung 94.7% | A549/ATCC NSCLC 93.9% | 786-0 renal 89.1% | COLO 205 colon 119%

COc1cc(CSc2nc3ccc(Cl)cc3c(=O)n2-c2ccccc2)cc(OC)c1OC
inactive: NCI-H23 lung 79% | NCI-H226 lung 89.2% | NCI-H322M lung 85.7% | HOP-62 NSCLC 72% | NCI-H460 lung 96.6% | HOP-92 NSCLC 89% | NCI-H522 lung 38.5% | A549/ATCC NSCLC 73.9% | 786-0 renal 89.3% | COLO 205 colon 84.5%

COc1ccc(-c2oncc2-c2cc(OC)c3c(c2)OCO3)cc1
inactive: NCI-H23 lung 47.7% | NCI-H226 lung 77.5% | NCI-H322M lung 39% | HOP-62 NSCLC 33.2% | NCI-H460 lung 11.5% | A549/ATCC NSCLC 27.7% | 786-0 renal 36.6% | COLO 205 colon 15%
active: HOP-92 NSCLC -3.69% | NCI-H522 lung 3.28%

COc1cc(-c2c(C#N)c(N)n3c(nc4ccccc43)c2C#N)cc(Br)c1OC
active: HOP-92 NSCLC -20.7% | A549/ATCC NSCLC 4.73%
inactive: NCI-H23 lung 59.2% | NCI-H226 lung 27.8% | NCI-H322M lung 70.9% | HOP-62 NSCLC 74.5% | NCI-H460 lung 28.4% | NCI-H522 lung 39.8% | 786-0 renal 22.2% | COLO 205 colon 55.1%

C(=C\c1nc2ccccc2s1)/c1ccc(N2CCOCC2)s1
inactive: NCI-H23 lung 78% | NCI-H226 lung 89.4% | NCI-H322M lung 79.7% | HOP-62 NSCLC 118% | NCI-H460 lung 80.7% | HOP-92 NSCLC 93% | NCI-H522 lung 64.2% | A549/ATCC NSCLC 83.3% | 786-0 renal 82.5% | COLO 205 colon 94.8%

CCCCCCCCCCCC(=O)NCCCN(C)C
inactive: NCI-H23 lung 90.4% | NCI-H226 lung 109% | NCI-H322M lung 97.1% | HOP-62 NSCLC 111% | NCI-H460 lung 99.6% | HOP-92 NSCLC 45.5% | NCI-H522 lung 87.4% | A549/ATCC NSCLC 91.4% | 786-0 renal 90.9% | COLO 205 colon 94.4%

COCCOC(=O)NC(=O)Nc1ccc(/C(=N/O)c2ccc(Cl)cc2)cc1
inactive: NCI-H23 lung 29.2% | NCI-H226 lung 33.3% | NCI-H322M lung 30.5% | HOP-62 NSCLC 19.2% | HOP-92 NSCLC 44.6% | A549/ATCC NSCLC 15.4% | 786-0 renal 22.3%
active: NCI-H460 lung 7.81% | NCI-H522 lung -38.3% | COLO 205 colon -42.6%

Cc1cnc(C=O)c2cccc([N+](=O)[O-])c12
inactive: NCI-H23 lung 98.7% | NCI-H226 lung 77.7% | NCI-H322M lung 103% | HOP-62 NSCLC 91.7% | NCI-H460 lung 106% | HOP-92 NSCLC 61.2% | NCI-H522 lung 96% | A549/ATCC NSCLC 104% | 786-0 renal 99.7% | COLO 205 colon 106%

COc1nc2c(c(=O)[nH]1)C(c1ccc(Oc3ccnc4cc(Cl)ccc34)c(OC)c1)C=C(c1cc(OC)c(OC)c(OC)c1)N2 (stereo not given)
inactive: NCI-H23 lung 95.3% | NCI-H226 lung 96.6% | NCI-H322M lung 95.2% | HOP-62 NSCLC 116% | NCI-H460 lung 102% | HOP-92 NSCLC 82.1% | NCI-H522 lung 93.3% | A549/ATCC NSCLC 101% | 786-0 renal 95% | COLO 205 colon 102%

COC(=O)[C@]12CC[C@@H](C)[C@H](C)[C@@H]1C1=CC[C@@H]3[C@@]4(C)CC(=O)[C@H](O)[C@@](C)(CO)[C@@H]4C(=O)C[C@@]3(C)[C@]1(C)CC2
active: NCI-H23 lung -14.2% | NCI-H226 lung -5.55% | HOP-62 NSCLC -21.5% | NCI-H460 lung -48.9% | HOP-92 NSCLC -22.5% | NCI-H522 lung -65.9% | A549/ATCC NSCLC -63.6% | 786-0 renal 0.121% | COLO 205 colon -64.6%
inactive: NCI-H322M lung 18.4%

O=c1c2cccc3c(Nc4ccc(Br)cn4)ccc(c32)c2nc3ccccc3n12
inactive: NCI-H23 lung 81.3% | NCI-H226 lung 93.2% | NCI-H322M lung 77.9% | HOP-62 NSCLC 87.6% | NCI-H460 lung 86.6% | HOP-92 NSCLC 62.4% | NCI-H522 lung 89.4% | A549/ATCC NSCLC 106% | 786-0 renal 96.9% | COLO 205 colon 88.2%

CCNC(=S)NN
inactive: NCI-H23 lung 93.1% | NCI-H226 lung 99.1% | NCI-H322M lung 78.7% | HOP-62 NSCLC 76.2% | NCI-H460 lung 95.6% | HOP-92 NSCLC 87.3% | NCI-H522 lung 105% | A549/ATCC NSCLC 72.5% | 786-0 renal 99.5% | COLO 205 colon 106%

COc1cc(Cn2c(-c3ccccc3)cc3c2-c2oncc2CC3)cc(OC)c1
active: NCI-H226 lung -3.31% | NCI-H322M lung 8.6% | NCI-H460 lung -0.835% | NCI-H522 lung -17.2% | COLO 205 colon -29.6%
inactive: NCI-H23 lung 23.7% | HOP-62 NSCLC 60.5% | HOP-92 NSCLC 48.8% | A549/ATCC NSCLC 23.3% | 786-0 renal 37.6%
